Compounds with a hit are over-represented: about 4.8% of the library has one in this group of screens.
hgDAF-12 ag – H. glycines DAF-12 receptor agonists, primary screen, cell-based, luminescence, HEK293, GAL4 fusion, UAS-luciferase; activation, % at 6.8 µM; HEK293 GAL4-hgDAF12 UAS-luciferase reporter, agonist luminescence; normalized to butyrate control; 370,000 tested, 1.8% active; Nuclear hormone receptor DAF-12 (Heterodera glycines), GAL4 fusion;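 active = activation above a cutoff set at the mean of all screened compounds plus 3 SD, cut at about 10% in these data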;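 note: 0% = DMSO wells and 100% = sodium butyrate wells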
SMARCA2 act – SMARCA2 (BRM) function activators, primary screen, cell-based, luminescence, high throughput | AID 652017, 2013 | activation, % at 9.1 µM | 370,000 tested, 1% active | MG213 cells, MMTV-luciferase reporter, dexamethasone, overnight; in the data active = activation above about 7.8%;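 note: 0% = vehicle wells and 100% = reference activator wells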
ssDAF-12 act – S. stercoralis DAF-12 nuclear receptor activators, primary screen, cell-based, luminescence, HEK293, GRIP1 co-expression, lit1-tk-luc; Nuclear hormone receptor DAF-12 (Strongyloides stercoralis); HEK293 ssDAF-12/GRIP1 lit1-tk-luc reporter; % of 3 µM dafachronic acid response; activation, % at 6.8 µM; 370,000 tested, 1% active; AID 652126, 2013;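 active = activation above the mean over all tested compounds plus 3 SD, cut at about 0.9% in these data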;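 note: 0% = DMSO-only wells and 100% = 3 µM delta7-dafachronic acid wells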
DAX1 inh-1 – DAX1 (NR0B1) inhibitors, primary screen, cell-based, HEK293, Gal4-DAX1, luciferase luminescence. 340,000 tested, 0.99% active. inhibition, % at 6.75 µM. HEK293 Gal4-DAX1 luciferase reporter;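 active = inhibition above the mean over all tested compounds plus 3 SD, cut at about 4.2% in these data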;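 note: 0% = DAX1-transfected cells with DMSO and 100% = empty-vector control cells with DMSO; inhibition shows as a rise in luminescence from relieved DAX1 repression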
Target sequence (P51843 207-470 limits assumed): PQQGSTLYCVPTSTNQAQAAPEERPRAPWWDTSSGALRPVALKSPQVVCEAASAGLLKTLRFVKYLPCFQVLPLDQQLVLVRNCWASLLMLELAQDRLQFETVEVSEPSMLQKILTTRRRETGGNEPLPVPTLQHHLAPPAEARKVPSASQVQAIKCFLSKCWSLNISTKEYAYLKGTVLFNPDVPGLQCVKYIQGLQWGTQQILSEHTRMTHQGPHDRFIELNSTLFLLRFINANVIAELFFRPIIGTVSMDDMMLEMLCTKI
DAX1 inh-2 – DAX1 (NR0B1) inhibitors on StAR promoter, primary screen, cell-based, luminescence, SF-1 (NR5A1), full-length DAX-1; HEK293T StAR-luciferase reporter, SF-1/DAX-1 repression relief; inhibition, % at 6.8 µM; 370,000 tested, 1.1% active; AID 652010, 2013;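 active = inhibition above the mean over all tested compounds plus 3 SD, cut at about 3.6% in these data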;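 note: 0% = DAX-1 cells with DMSO and 100% = cells lacking DAX-1 with DMSO; higher inhibition means more luminescence from relief of DAX-1 repression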
hcDAF-12 act – H. contortus DAF-12 nuclear receptor activators, primary screen, cell-based, luminescence, HEK293, lit1-tk-luc reporter. HEK293 hcDAF-12 lit1-tk-luc reporter; 0% DMSO, 100% Δ7-dafachronic acid. activation, % at 6.8 µM. 370,000 tested, 1.4% active. AID 652067, 2013;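 active = activation above the mean of all tested compounds plus 3 SD, cut at about 5.5% in these data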;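 note: 100% = response to 3 µM Δ7-dafachronic acid high control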
Active calls of the source: *; / = no result shown.

SMILES	hgDAF-12 ag	SMARCA2 act	ssDAF-12 act	DAX1 inh-1	DAX1 inh-2	hcDAF-12 act
CCc1cccc(NC(=S)N(CCN(C)C)C(C)c2ccncc2)c1 (configuration not stated)	-0.2	-1.9	-0.8	0.5	0.1	0.0
NNC(=O)/C(=C/c1cccs1)NC(=O)c1ccccc1Cl	-0.4	-2.5	-1.9	-1.2	0.4	-0.9
Cc1ccccc1-c1nnn(CC(=O)NCc2ccc3c(c2)OCO3)n1	0.7	-1.7	-0.6	0.8	0.4	0.4
Nc1[nH]c(C(=O)c2ccc(Cl)cc2)c(-c2ccc(Br)cc2)c1C(=O)NCCc1c[nH]c2ccccc12	0.0	-4.3	1.0*	/	-0.1	1.7
COc1ccc(/C=C(\NC(=O)c2ccc(C)cc2)C(=O)Nc2c(C)n(C)n(-c3ccccc3)c2=O)cc1	2.0	1.9	-0.2	1.6	-0.8	-3.3
CC(NC(=O)CN1C(=O)NC2(CCCCC2)C1=O)c1ccc(S(N)(=O)=O)cc1 (configuration not stated)	0.3	-3.1	-0.9	-1.1	3.9*	1.4
Cc1ccc(O)c(C2=Nc3ccccc3N=C(c3cccs3)C2)c1	0.6	-1.6	-1.1	-0.7	-0.3	1.4
Cc1onc(-c2ccccc2)c1C(=O)Nc1nnc(N(C)Cc2ccccc2)s1	-1.9	-0.5	-0.6	-1.6	-0.8	-0.3
COc1ccc(-c2coc3cc(OC)cc(O)c3c2=O)cc1	10.1	1.3	-1.1	5.0*	1.8	1.2
Cc1cccc(N2CCN(C(=O)c3ccnn3C)CC2)c1C	-1.4	-1.1	-0.8	0.5	-0.8	-2.5
O=C(Nc1cccc(S(=O)(=O)N2CCCCCC2)c1)c1ccc2ccccc2n1	5.4	4.0	0.0	0.8	2.3	6.4*
COc1ccc(C(=O)c2[nH]c(N)c(C(=O)NCCc3c[nH]c4ccccc34)c2-c2ccc(Cl)cc2)cc1	-0.5	-2.5	1.9*	/	1.9	3.2
COc1cccc(-c2nnc(NC(=O)CCS(=O)(=O)c3ccc(F)cc3)o2)c1	5.3	1.2	-1.2	-0.1	-0.1	0.2
CC1=C(C(=O)OCC2CCCO2)C(c2coc3ccccc3c2=O)C2=C(CCCC2=O)N1 (configuration not stated)	-1.9	-3.6	-0.7	4.2*	-0.7	4.9
O=C(c1nc2ncccn2n1)N1CCN(c2ccc(F)cc2)CC1	-0.5	-1.4	-1.3	1.8	0.1	0.4
COc1cc(C)ccc1OCc1cc(C(=O)N(C)CCCN2CCOCC2)no1	10.5*	7.7	1.8*	1.8	0.6	5.0
C/C(=N\NC(=O)CCn1nnc2ccccc21)c1ccco1	-1.6	-0.2	-0.4	4.7*	0.0	-1.1
CC(C)N1CC(C(=O)Nc2ccc(S(=O)(=O)N3CCCCC3)cc2)CC1=O (configuration not stated)	0.8	-3.3	-1.0	0.3	0.2	-1.1
CN1CCN(C(=O)c2cc(=O)c3cc(Cl)cc(Cl)c3o2)CC1	0.7	-1.3	2.0*	0.1	0.2	1.4
CC(=O)COC(=O)c1ccc2noc(-c3ccccc3)c2c1	6.5	3.7	-0.8	1.0	0.4	2.9
O=C(NCc1ccccc1)C1(C(=O)C2CC2)CC(c2ccccn2)=NO1 (configuration not stated)	1.5	-4.1	-0.3	/	0.8	1.3
Cc1cc(-c2nc3ncccc3o2)ccc1NC(=O)CC(C)C	2.3	1.9	-1.3	-0.5	3.9*	2.5
CCOC(=O)Cc1csc(NC(=O)c2cnc3sc(C)cn3c2=O)n1	6.4	0.6	-0.2	1.0	1.1	6.3*
NC(=O)c1ccccc1-c1noc(-c2ccccc2F)n1	9.0	/	-1.1	/	/	0.4
Cc1ccc(NC(=O)CN(C)C(=O)c2ccccc2OCc2c(C)noc2C)cc1	3.4	-2.2	0.0	-0.4	2.3	0.1
SMILES	hgDAF-12 ag	SMARCA2 act	ssDAF-12 act	DAX1 inh-1	DAX1 inh-2	hcDAF-12 act
COc1cccc(NC(=O)c2ccccc2Oc2ccccc2)c1	0.1	-6.0	-1.2	1.3	-0.2	-2.0
Cc1occc1C(=O)Nc1cc(C(F)(F)F)ccc1Cl	1.6	-2.3	-1.5	4.6*	0.7	0.5
COc1nc(NCCO)nc(Nc2ccc([N+](=O)[O-])cc2)n1	1.6	-4.5	-1.1	-0.2	-1.1	-0.6
Cc1ccc(NC(=S)NC(=O)c2ccc(-c3ccc(Cl)cc3)o2)c(O)c1	2.2	-2.6	2.5*	0.6	0.2	3.1
CCCOC(=O)Nc1cc(OC)ccc1[N+](=O)[O-]	5.3	0.8	-0.5	4.7*	0.3	2.3
Cc1nc(NCc2ccco2)c2c(C)c(C)sc2n1	-8.0	-7.9	-2.6	-2.9	-2.7	-4.0
CCC(C)[C@H](NC(=O)N1CC(=O)Nc2ccccc21)C(=O)N[C@@H](Cc1c[nH]c2ccccc12)C(=O)O (some centres not stated)	-2.2	4.1	-0.1	3.5	0.6	5.9*
CNC(=O)CN(c1ccc(F)cc1)S(=O)(=O)c1cc(C)ccc1OC	-0.3	-1.8	-1.1	4.3*	-0.6	1.5
CCN(c1ccccc1)S(=O)(=O)c1ccc(C(=O)Nc2c(C)n(C)n(-c3ccccc3)c2=O)cc1	0.8	-0.2	-1.1	1.3	0.1	-0.1
COc1ccc(Cl)cc1C(=O)N/N=C/c1ccc(N2CCOCC2)cc1	-0.5	-1.4	-1.1	-1.8	-0.2	-0.2
Cc1ccc2c(c1)NCC(C(=O)NCc1ccccc1)O2 (configuration not stated)	4.3	-3.7	0.6	0.5	0.1	3.6
CCOc1ccc(N2C(=O)CC(Sc3nc(C)cc(C)c3C#N)C2=O)cc1 (configuration not stated)	1.0	0.4	-1.3	0.1	-0.5	-1.6
COc1ccccc1NC(=O)c1csc2c1CCCC2	3.6	1.4	-0.5	0.1	-0.2	-1.2
COc1ccc(CNC(=O)[C@H](Cc2ccccc2)NC(=O)C2CCN(C(=O)[C@H](C)N)CC2)cc1	3.4	2.9	-1.0	5.0*	-0.3	1.6
COc1ccc(S(=O)(=O)N2CCC(c3nc4ccccc4[nH]3)CC2)cc1	-0.1	-1.7	-0.8	0.0	0.3	-0.8
COc1cc(CO)ccc1OCc1ccc(Cl)nc1	11.3*	4.2	1.3*	3.7	0.4	2.8
CC(C)[C@H](NS(=O)(=O)/C=C/c1ccccc1)C(=O)OCC(=O)NC(N)=O	-1.1	-2.0	-1.8	0.0	0.3	-0.8
Cc1cc(Nc2ccc(F)cc2F)n2ncnc2n1	1.2	-0.2	-1.3	4.9*	-0.1	-0.8
